target: T1, Calcium/calmodulin-dependent protein kinase type IV (Homo sapiens) (UniProt Q16566); conditions: at 0.1 µM
T1 sequence (whole entry): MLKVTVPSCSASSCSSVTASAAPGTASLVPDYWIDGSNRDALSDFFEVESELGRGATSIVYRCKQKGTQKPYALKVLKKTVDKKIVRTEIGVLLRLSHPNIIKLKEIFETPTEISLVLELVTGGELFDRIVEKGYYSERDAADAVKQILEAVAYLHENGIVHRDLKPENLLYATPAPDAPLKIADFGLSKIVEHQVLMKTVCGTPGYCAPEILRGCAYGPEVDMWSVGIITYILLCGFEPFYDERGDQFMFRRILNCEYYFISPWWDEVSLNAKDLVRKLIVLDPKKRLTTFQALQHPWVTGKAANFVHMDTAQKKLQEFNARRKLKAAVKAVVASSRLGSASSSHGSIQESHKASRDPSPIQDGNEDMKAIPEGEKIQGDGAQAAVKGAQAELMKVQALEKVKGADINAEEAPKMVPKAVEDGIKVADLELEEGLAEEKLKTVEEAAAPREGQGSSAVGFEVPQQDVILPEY

| SMILES | inhibition [%] |
| --- | --- |
| O=C(Nc1n[nH]c2cc(-c3ccccc3)ccc12)C1CC1 | -1.93 |
| Cc1ccc(C(=O)NC2CCC2)cc1-c1ccc(C(=O)NCC2CC2)cc1 | 0.4 |
| O=C(Nc1n[nH]c2cc(-c3cc(F)ccc3F)ccc12)C1CC1 | 1.86 |
| CNC(=O)c1cncc(/C=C/c2c(C)cccc2C)c1 | 2.28 |
| O=C(Nc1n[nH]c2nc(-c3ccc(O)cc3)c(Br)cc12)C1CC1 | -0.14 |
| NS(=O)(=O)c1ccc(N/N=C2\C(=O)Nc3ccc(-c4cnco4)cc32)cc1 | -0.57 |
| Fc1ccc(-c2ncn(CCCN3CCOCC3)c2-c2ccncc2)cc1 | 1.75 |
| C[C@@H](Oc1cc(-n2cnc3ccc(OCC4CCN(C)CC4)cc32)sc1C(N)=O)c1ccccc1Cl | 0.69 |
| CCc1ccc(Oc2nccc(-c3c(-c4ccc(F)cc4)ncn3C3CCNCC3)n2)cc1 | 2.89 |
| COc1cccc(/C=N/Nc2ncnc3c2cnn3-c2cccc(OC)c2)c1 | -0.53 |
| COc1ccc2cc(-c3c(-c4ccncc4)nc(-c4ccc(S(C)(=O)=O)cc4C)n3C)ccc2c1 | 0.37 |
| CS(=O)(=O)CCNCc1ccc(-c2ccc3ncnc(Nc4ccc(OCc5ccccc5)c(Br)c4)c3c2)o1 | -1.3 |
| Fc1ccc(-c2ncn(C3CCNCC3)c2-c2ccnc(Oc3ccc(Oc4ccccc4)cc3)n2)cc1 | -1.5 |
| O=C1Nc2ccc(I)cc2C1=Cc1cc(Br)c(O)c(Br)c1 | 0.52 |
| COc1cc(Nc2ncc3c(C)nc(-c4cccc(Oc5ccccc5)c4)n3n2)cc(OC)c1OC | 1.65 |
| CN1CCN(CCCNc2nc3ccc(Oc4ccc(NC(=O)Nc5cc(C(F)(F)F)ccc5F)cc4)cc3[nH]2)CC1 | 1.94 |
| COc1cc(Nc2ncc(-c3ccccc3)o2)cc(OC)c1OC | -4.13 |

| SMILES | inhibition [%] |
| --- | --- |
| COc1ccc(C2=C(N3CCc4ccccc43)C(=O)NC2=O)cc1 | 0.45 |
| Cc1ccc(C(=O)NC(C)C)cc1-c1ccc(C(=O)NCC2CC2)cc1 | -0.94 |
| NC(=O)c1cc(-c2ccc(F)cc2)cc(-c2ccncc2)c1N | 0.77 |
| Clc1ccc(CNc2nccc(-c3cnn4ncccc34)n2)cc1 | 1.93 |
| O=C1Nc2ccccc2/C1=C/Nc1ccc(-n2cncn2)cc1 | -0.87 |
| Fc1ccc(-c2ncn(C3CCNCC3)c2-c2ccnc(Oc3ccc(F)c(F)c3)n2)cc1 | -2.42 |
| CN(c1ccc(NC(=O)Nc2c(Cl)cccc2Cl)cc1)c1ccnc(Nc2cccc(CS(C)(=O)=O)c2)n1 | -1.59 |
| NC(=O)Cc1ccccc1Oc1nccc(-c2c(-c3ccc(F)cc3)ncn2C2CCNCC2)n1 | 0.99 |
| CN(C)CCOc1ccc(-c2cc(-c3ccc4c(c3)CCC4=NO)c(-c3ccncc3)o2)cc1 | -0.94 |
| CN(C)c1ccc2c(c1)/C(=C/Nc1ccc(S(N)(=O)=O)cc1)C(=O)N2 | 0.96 |
| COc1cc(C)c(N(C)C(=O)CN(C)C)cc1Nc1nc(Nc2cccc(F)c2C(N)=O)c2cc[nH]c2n1 | 1.4 |
| O=C(NCC1CC1)c1ccc(-c2cccc(C(=O)NC3CC3)c2)cc1 | 0.89 |
| COc1cc(N2CCN(C(C)C)CC2)ccc1Nc1nc(Nc2ccc(F)cc2C(=O)NC[C@@H](O)CO)c2cc[nH]c2n1 | -2.03 |
| NC(=O)c1ccc(Oc2nccc(-c3c(-c4ccc(F)cc4)ncn3C3CCNCC3)n2)cc1 | 0.24 |
| COc1cc2ncn(-c3cc(OCCc4ccccc4)c(C(N)=O)s3)c2cc1OC | 1.62 |
| CCc1cccc(CC)c1/C=C/c1cncc(C(=O)NC)c1 | 1.05 |
| COc1ccc2cc(-c3c(-c4ccncc4)nc(-c4ccc([S+](C)[O-])cc4C)n3C)ccc2c1 (stereo not drawn) | 0.58 |

target: T1, Calcium/calmodulin-dependent protein kinase type IV (Homo sapiens); conditions: at 1 µM

| SMILES | inhibition [%] |
| --- | --- |
| O=C(Nc1n[nH]c2cc(-c3ccccc3)ccc12)C1CC1 | -1.21 |
| Cc1ccc(C(=O)NC2CCC2)cc1-c1ccc(C(=O)NCC2CC2)cc1 | 0.59 |
| O=C(Nc1n[nH]c2cc(-c3cc(F)ccc3F)ccc12)C1CC1 | 1.99 |
| CNC(=O)c1cncc(/C=C/c2c(C)cccc2C)c1 | 0.99 |
| O=C(Nc1n[nH]c2nc(-c3ccc(O)cc3)c(Br)cc12)C1CC1 | 2.12 |
| NS(=O)(=O)c1ccc(N/N=C2\C(=O)Nc3ccc(-c4cnco4)cc32)cc1 | -0.99 |
| Fc1ccc(-c2ncn(CCCN3CCOCC3)c2-c2ccncc2)cc1 | 2.08 |
| C[C@@H](Oc1cc(-n2cnc3ccc(OCC4CCN(C)CC4)cc32)sc1C(N)=O)c1ccccc1Cl | 3.44 |
| CCc1ccc(Oc2nccc(-c3c(-c4ccc(F)cc4)ncn3C3CCNCC3)n2)cc1 | 5.14 |
| COc1cccc(/C=N/Nc2ncnc3c2cnn3-c2cccc(OC)c2)c1 | 0.8 |
| COc1ccc2cc(-c3c(-c4ccncc4)nc(-c4ccc(S(C)(=O)=O)cc4C)n3C)ccc2c1 | 0.96 |
| CS(=O)(=O)CCNCc1ccc(-c2ccc3ncnc(Nc4ccc(OCc5ccccc5)c(Br)c4)c3c2)o1 | -2.06 |
| Fc1ccc(-c2ncn(C3CCNCC3)c2-c2ccnc(Oc3ccc(Oc4ccccc4)cc3)n2)cc1 | 4.41 |
| O=C1Nc2ccc(I)cc2C1=Cc1cc(Br)c(O)c(Br)c1 | 4.99 |
| COc1cc(Nc2ncc3c(C)nc(-c4cccc(Oc5ccccc5)c4)n3n2)cc(OC)c1OC | 4.26 |
| CN1CCN(CCCNc2nc3ccc(Oc4ccc(NC(=O)Nc5cc(C(F)(F)F)ccc5F)cc4)cc3[nH]2)CC1 | 4.86 |
| COc1cc(Nc2ncc(-c3ccccc3)o2)cc(OC)c1OC | 0.09 |

| SMILES | inhibition [%] |
| --- | --- |
| COc1ccc(C2=C(N3CCc4ccccc43)C(=O)NC2=O)cc1 | 0.33 |
| Cc1ccc(C(=O)NC(C)C)cc1-c1ccc(C(=O)NCC2CC2)cc1 | -2.57 |
| NC(=O)c1cc(-c2ccc(F)cc2)cc(-c2ccncc2)c1N | 0.56 |
| Clc1ccc(CNc2nccc(-c3cnn4ncccc34)n2)cc1 | 1.7 |
| O=C1Nc2ccccc2/C1=C/Nc1ccc(-n2cncn2)cc1 | -2.92 |
| Fc1ccc(-c2ncn(C3CCNCC3)c2-c2ccnc(Oc3ccc(F)c(F)c3)n2)cc1 | -1.76 |
| CN(c1ccc(NC(=O)Nc2c(Cl)cccc2Cl)cc1)c1ccnc(Nc2cccc(CS(C)(=O)=O)c2)n1 | -4.21 |
| NC(=O)Cc1ccccc1Oc1nccc(-c2c(-c3ccc(F)cc3)ncn2C2CCNCC2)n1 | -0.11 |
| CN(C)CCOc1ccc(-c2cc(-c3ccc4c(c3)CCC4=NO)c(-c3ccncc3)o2)cc1 | 1.99 |
| CN(C)c1ccc2c(c1)/C(=C/Nc1ccc(S(N)(=O)=O)cc1)C(=O)N2 | 0.42 |
| COc1cc(C)c(N(C)C(=O)CN(C)C)cc1Nc1nc(Nc2cccc(F)c2C(N)=O)c2cc[nH]c2n1 | 4.78 |
| O=C(NCC1CC1)c1ccc(-c2cccc(C(=O)NC3CC3)c2)cc1 | 2 |
| COc1cc(N2CCN(C(C)C)CC2)ccc1Nc1nc(Nc2ccc(F)cc2C(=O)NC[C@@H](O)CO)c2cc[nH]c2n1 | -0.93 |
| NC(=O)c1ccc(Oc2nccc(-c3c(-c4ccc(F)cc4)ncn3C3CCNCC3)n2)cc1 | 2.66 |
| COc1cc2ncn(-c3cc(OCCc4ccccc4)c(C(N)=O)s3)c2cc1OC | 0.6 |
| CCc1cccc(CC)c1/C=C/c1cncc(C(=O)NC)c1 | 13.9 |
| COc1ccc2cc(-c3c(-c4ccncc4)nc(-c4ccc([S+](C)[O-])cc4C)n3C)ccc2c1 (stereo not drawn) | 1.17 |

From ChEMBL document CHEMBL1961873, “Compounds: GSK PKIS; Assays: Nanosyn kinase panel” (2012)
